Reference: the supplement of paper PMC11732987, “Enantioselective OTUD7B fragment discovery through chemoproteomics screening and high-throughput optimisation” (Communications Chemistry, 2025)

Columns and labels:
Assay in all cases: log2 ratio of Biotin-Ahx-Ub-VS probe labelling (fragment/DMSO); higher = less target engagement (more negative = stronger competition), active = hit call of the paper (q ≤ 0.05, log2 ratio ≤ -1)
Settings in all cases: compound concentration: 200 uM; treatment time: 3 h
USP34 = USP34 (UniProt Q70CQ2)
Chain of USP34 (Q70CQ2 whole entry, the tested form may be a part): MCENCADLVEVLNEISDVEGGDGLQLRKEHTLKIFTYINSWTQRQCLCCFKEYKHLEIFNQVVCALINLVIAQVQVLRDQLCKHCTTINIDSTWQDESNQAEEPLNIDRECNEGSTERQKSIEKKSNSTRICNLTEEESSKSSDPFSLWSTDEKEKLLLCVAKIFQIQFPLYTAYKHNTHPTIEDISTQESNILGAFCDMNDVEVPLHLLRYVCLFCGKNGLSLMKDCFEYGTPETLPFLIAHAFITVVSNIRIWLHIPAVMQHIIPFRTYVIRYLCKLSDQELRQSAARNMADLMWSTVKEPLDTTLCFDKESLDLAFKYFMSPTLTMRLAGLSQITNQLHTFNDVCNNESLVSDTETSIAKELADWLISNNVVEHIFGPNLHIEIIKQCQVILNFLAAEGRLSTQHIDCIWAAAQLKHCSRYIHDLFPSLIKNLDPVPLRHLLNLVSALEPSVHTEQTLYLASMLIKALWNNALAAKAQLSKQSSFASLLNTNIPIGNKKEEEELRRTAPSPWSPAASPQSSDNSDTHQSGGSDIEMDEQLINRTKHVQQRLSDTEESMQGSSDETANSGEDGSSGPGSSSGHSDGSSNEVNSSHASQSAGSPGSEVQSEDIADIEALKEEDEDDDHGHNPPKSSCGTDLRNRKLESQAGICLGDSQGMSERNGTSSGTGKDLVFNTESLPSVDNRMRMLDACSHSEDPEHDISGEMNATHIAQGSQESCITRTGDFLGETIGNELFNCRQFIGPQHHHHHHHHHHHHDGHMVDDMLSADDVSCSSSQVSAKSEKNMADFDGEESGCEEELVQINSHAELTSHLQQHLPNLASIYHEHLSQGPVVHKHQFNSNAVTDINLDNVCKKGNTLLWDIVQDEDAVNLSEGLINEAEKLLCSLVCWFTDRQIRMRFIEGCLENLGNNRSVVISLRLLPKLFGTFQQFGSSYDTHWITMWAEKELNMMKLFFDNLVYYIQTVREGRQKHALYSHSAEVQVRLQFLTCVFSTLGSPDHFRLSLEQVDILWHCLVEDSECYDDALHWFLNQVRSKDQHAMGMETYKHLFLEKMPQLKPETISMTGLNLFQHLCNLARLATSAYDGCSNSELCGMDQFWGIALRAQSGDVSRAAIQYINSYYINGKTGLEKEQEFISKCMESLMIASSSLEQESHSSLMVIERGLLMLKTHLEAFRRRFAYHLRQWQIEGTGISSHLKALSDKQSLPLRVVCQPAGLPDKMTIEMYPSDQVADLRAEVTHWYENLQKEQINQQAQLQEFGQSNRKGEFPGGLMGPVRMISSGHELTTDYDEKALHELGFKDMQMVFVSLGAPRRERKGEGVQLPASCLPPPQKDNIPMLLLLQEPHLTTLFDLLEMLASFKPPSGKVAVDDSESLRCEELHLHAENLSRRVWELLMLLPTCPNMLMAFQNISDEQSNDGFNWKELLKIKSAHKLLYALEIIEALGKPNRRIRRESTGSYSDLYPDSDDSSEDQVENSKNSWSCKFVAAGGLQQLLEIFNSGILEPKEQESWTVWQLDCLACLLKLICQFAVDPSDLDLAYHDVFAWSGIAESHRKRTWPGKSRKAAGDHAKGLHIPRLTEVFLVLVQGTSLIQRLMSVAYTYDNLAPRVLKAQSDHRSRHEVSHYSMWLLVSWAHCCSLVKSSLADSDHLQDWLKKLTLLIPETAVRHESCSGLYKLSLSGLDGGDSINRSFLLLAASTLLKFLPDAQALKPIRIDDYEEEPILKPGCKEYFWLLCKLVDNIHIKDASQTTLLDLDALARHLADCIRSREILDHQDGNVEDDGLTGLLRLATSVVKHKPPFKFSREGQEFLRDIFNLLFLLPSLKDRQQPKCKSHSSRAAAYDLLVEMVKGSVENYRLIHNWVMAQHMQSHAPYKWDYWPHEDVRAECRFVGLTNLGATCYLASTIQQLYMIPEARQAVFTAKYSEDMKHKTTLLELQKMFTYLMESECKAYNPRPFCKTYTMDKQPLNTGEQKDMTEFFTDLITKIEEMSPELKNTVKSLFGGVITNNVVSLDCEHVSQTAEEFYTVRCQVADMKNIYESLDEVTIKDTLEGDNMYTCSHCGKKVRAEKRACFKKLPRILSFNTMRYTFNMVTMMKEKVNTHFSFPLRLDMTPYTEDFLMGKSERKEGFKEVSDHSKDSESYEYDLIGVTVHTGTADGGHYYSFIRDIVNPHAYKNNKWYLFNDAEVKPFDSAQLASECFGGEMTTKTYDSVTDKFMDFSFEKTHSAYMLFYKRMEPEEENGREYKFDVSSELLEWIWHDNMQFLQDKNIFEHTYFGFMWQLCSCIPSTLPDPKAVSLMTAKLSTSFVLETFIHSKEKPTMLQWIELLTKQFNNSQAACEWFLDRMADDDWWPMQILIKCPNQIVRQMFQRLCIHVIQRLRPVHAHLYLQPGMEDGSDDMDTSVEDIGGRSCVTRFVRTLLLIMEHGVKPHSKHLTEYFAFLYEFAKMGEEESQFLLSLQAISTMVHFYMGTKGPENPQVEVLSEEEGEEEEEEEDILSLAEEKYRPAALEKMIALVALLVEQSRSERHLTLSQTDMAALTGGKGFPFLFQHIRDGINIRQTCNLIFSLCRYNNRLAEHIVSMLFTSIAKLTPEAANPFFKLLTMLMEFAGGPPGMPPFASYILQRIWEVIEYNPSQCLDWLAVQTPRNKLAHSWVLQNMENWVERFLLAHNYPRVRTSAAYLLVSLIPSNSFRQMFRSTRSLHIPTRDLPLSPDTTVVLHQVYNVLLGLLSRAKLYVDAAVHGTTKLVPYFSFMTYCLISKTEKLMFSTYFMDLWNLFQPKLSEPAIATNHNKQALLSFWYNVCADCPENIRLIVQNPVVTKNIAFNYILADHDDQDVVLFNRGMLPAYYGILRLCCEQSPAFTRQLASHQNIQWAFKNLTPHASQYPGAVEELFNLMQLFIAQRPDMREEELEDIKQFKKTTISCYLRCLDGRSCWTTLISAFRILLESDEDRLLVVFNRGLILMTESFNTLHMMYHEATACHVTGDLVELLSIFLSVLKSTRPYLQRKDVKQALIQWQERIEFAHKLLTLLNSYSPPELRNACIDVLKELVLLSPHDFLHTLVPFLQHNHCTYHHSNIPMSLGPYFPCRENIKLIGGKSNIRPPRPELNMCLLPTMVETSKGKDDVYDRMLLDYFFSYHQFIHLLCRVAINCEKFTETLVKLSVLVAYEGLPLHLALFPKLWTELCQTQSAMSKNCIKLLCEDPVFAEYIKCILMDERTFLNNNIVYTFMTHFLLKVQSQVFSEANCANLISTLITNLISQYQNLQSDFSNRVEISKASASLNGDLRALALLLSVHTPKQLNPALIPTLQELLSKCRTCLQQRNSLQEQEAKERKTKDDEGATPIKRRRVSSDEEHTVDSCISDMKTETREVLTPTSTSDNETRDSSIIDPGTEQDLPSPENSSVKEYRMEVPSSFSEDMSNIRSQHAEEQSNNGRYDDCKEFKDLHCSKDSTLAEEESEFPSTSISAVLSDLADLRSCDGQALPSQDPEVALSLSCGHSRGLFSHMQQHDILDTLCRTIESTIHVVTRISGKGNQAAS
How it was run: (§1)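 HEK293T lysate, 495 µg per sample in Tris/CHAPS/IGEPAL buffer with protease inhibitors, was treated in triplicate with fragment at 200 µM or vehicle for 3 h and then with Biotin-Ahx-Ub-VS at 0.5 µM final for 1 h. Labelled DUBs were NeutrAvidin-enriched, digested with LysC and trypsin, and run by diaPASEF LC-MS/MS. Spectronaut label-free quantities were global-median-normalised, and values are average log2 fragment/vehicle ratios by unpaired t-test on proteins with ≥2 unique peptides.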

USP36 = molecular target: T1, USP36 (UniProt Q9P275)
T1 sequence (whole entry): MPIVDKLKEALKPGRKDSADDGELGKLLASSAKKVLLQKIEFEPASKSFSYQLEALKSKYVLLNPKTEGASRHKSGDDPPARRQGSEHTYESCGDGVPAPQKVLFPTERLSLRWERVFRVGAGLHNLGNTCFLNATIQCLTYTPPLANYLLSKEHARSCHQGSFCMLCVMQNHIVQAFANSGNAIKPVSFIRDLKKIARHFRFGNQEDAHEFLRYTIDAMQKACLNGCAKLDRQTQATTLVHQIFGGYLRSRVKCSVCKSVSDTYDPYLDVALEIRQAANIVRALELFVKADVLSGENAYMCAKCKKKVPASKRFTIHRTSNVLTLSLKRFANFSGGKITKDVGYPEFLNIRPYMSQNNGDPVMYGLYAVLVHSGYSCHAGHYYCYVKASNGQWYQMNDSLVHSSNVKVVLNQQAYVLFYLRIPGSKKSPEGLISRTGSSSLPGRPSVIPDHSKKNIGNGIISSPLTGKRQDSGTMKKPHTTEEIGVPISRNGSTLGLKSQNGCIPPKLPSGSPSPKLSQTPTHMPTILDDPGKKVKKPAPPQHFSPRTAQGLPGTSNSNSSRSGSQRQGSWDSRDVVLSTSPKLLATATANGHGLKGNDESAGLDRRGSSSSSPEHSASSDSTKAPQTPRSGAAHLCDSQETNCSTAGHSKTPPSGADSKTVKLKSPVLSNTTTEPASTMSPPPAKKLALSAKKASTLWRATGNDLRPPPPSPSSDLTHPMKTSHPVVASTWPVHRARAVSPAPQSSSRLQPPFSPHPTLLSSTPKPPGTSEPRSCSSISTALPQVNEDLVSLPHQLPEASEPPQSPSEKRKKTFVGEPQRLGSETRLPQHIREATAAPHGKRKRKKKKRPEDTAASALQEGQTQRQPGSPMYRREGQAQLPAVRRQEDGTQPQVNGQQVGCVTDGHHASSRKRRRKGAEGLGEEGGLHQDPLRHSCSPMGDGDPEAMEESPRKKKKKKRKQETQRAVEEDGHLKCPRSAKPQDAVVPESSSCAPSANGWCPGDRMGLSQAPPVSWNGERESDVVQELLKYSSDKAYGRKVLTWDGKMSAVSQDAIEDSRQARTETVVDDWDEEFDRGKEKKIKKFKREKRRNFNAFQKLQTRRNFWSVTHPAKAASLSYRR
How it was run: as §1

USP38 = molecular target: T2, USP38 (UniProt Q8NB14)
T2 sequence (whole entry): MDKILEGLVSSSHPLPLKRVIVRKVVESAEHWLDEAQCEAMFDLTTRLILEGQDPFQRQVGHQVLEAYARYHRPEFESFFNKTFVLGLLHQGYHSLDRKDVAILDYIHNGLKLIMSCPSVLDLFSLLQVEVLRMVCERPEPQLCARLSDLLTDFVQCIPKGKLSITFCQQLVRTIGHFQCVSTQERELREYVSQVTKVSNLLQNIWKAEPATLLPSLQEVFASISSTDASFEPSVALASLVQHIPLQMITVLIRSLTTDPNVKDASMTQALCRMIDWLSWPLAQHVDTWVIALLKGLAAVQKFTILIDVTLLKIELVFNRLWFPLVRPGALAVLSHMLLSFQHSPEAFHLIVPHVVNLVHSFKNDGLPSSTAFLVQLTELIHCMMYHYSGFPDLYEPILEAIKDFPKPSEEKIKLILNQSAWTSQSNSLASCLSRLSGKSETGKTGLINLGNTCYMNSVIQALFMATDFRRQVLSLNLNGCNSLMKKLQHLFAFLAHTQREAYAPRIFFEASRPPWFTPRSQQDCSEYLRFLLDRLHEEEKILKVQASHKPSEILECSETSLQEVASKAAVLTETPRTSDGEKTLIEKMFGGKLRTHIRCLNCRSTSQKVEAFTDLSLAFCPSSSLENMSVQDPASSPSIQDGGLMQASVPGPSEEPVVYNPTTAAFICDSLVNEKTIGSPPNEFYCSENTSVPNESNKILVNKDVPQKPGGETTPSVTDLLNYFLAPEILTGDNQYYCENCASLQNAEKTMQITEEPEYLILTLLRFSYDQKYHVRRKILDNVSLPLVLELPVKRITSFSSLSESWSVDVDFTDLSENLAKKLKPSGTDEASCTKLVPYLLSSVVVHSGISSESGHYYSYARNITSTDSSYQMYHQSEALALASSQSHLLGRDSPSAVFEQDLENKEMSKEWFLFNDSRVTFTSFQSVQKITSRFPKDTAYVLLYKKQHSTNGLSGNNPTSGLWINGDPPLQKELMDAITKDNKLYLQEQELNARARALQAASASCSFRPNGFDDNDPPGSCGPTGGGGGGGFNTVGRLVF
How it was run: as §1

USP39 = molecular target: T3, USP39 (UniProt Q53GS9)
T3 sequence (whole entry): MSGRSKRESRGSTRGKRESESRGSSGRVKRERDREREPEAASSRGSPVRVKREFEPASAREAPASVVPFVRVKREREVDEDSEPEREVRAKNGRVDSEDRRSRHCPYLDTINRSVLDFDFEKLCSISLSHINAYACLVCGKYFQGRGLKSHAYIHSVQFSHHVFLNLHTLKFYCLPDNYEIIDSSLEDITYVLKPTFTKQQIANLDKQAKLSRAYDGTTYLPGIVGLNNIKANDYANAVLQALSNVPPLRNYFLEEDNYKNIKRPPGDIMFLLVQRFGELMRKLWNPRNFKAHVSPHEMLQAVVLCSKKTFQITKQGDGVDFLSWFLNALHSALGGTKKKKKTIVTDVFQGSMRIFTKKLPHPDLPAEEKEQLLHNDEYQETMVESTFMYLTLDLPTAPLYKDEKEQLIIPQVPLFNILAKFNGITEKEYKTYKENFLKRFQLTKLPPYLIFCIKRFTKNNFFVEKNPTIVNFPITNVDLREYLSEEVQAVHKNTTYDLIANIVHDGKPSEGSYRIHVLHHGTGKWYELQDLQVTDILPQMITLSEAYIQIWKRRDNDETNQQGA
How it was run: as §1

USP4 = molecular target: T4, USP4 (UniProt Q13107)
T4 sequence (whole entry): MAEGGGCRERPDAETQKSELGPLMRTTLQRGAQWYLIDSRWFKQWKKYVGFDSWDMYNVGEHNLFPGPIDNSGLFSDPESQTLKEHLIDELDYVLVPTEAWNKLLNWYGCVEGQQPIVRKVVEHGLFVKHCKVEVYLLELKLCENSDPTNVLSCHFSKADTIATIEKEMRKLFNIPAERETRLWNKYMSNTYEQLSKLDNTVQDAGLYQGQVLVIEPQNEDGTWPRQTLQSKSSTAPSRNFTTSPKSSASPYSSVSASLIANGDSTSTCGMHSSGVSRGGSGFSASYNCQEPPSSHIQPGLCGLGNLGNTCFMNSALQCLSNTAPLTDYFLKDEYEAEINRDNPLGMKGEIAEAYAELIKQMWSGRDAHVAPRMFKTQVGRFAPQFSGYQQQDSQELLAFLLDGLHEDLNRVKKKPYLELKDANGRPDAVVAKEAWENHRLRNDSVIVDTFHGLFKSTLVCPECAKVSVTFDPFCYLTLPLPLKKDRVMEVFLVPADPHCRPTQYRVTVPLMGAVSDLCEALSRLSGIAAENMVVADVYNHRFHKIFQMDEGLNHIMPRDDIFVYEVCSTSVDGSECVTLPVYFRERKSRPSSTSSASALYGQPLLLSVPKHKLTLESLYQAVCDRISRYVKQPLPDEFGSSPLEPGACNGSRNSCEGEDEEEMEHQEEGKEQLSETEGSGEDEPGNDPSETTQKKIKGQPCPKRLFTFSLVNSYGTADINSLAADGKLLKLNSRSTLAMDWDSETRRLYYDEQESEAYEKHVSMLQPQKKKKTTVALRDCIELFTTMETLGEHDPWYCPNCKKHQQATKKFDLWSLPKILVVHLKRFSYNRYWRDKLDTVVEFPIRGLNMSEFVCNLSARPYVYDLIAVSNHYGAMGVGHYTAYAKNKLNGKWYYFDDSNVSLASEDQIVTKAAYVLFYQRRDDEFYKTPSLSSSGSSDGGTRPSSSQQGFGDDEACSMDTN
How it was run: as §1

Measured: log2 ratio of Biotin-Ahx-Ub-VS probe labelling

Cc1cc(NC(=O)CCl)n(-c2ccccc2)n1
inactive: USP34 -0.374 | USP36 -0.0233 | USP38 -0.067 | USP39 -0.12 | USP4 0.0467
